Screening results from PubChem BioAssay.
PI5P4K alpha inh = blocks human PI5P4K alpha kinase activity; max response, %; P48426; AID 652105; PI5P4Kalpha enzyme, ADP-Glo luminescence, 60 min; active compounds read low; 330,000 compounds, 1.2% hits; active = max response of -50% or lower; inconclusive = between -30% and -50%; inactive = -30% or higher; also: value at the top dose of about 77 µM; % is scaled to controls: 0 for no effect and ±100 for the full control effect
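Enzyme plus substrate dispensed, test compounds pinned in, then ATP (5 microM final) added. After 60 min at RT, ADP-Glo reagent 1 for 45 min and reagent 2 for 30 min preceded luminescence imaging.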
Rango release inh = inhibitors of RanGTP-induced Rango-importin beta complex dissociation; 340,000 compounds, 0.071% hits; Potency, µM (top dose mostly 46.1 µM), inactives show at the top dose activity change, negative = inhibition; AID 540253; Biochemical FRET Rango-importin beta, RanGTP-induced dissociation; O95149+P62826; calls by dose curve; also: potency is read from the fitted curve at half-maximal effect; % of control where 0% means no effect; nearly all actives have a fitted effect of over 45% in size
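Compounds sat 5 min at room temperature with 0.1 uM Rango biosensor plus 0.25 uM importin beta, then FRET pre-read. RanGTP-RCC1 (0.6 uM Ran, 2mM GTP, 0.2 uM RCC1) added for 45 min, and the CFP/YFP post-read measured blocked complex dissociation.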
PLK1 PBD inh = inhibitors of human PLK1 polo-box domain binding; Plk1 PBD binding of FITC phosphopeptide, fluorescence polarization; Potency, µM, for inactives: max response, negative = inhibition, hits mostly inhibitors; 360,000 compounds, 2.8% hits; AID 720504; also: potency is read from the fitted curve at half-maximal effect; series mostly up to about 57 µM; % is scaled to controls: 0 for no effect and ±100 for the full control effect; nearly all actives have a fitted effect of over 65% in size
Target sequence (P53350 whole entry, looked up, the tested form may be a part): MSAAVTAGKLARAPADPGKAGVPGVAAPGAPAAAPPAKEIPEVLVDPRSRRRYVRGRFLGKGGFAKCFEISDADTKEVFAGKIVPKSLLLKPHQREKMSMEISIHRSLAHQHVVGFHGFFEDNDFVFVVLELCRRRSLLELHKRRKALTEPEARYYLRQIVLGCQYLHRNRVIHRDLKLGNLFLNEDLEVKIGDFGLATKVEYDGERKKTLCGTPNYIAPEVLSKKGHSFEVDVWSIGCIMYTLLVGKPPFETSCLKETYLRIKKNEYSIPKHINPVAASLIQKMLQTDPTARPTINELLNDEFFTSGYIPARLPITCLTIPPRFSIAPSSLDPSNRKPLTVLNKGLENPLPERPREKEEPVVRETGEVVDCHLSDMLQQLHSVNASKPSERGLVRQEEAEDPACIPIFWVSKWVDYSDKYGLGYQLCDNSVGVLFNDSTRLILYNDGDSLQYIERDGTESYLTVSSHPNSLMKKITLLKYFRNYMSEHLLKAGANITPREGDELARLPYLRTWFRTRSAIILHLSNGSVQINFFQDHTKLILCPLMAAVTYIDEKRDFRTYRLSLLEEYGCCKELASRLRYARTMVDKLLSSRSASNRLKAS
Rango complex inh = prevents formation of the Rango-importin beta complex; Q14974; Rango CFP/YFP FRET sensor + importin beta, 45 min; Potency, µM (series often up to 92.2 µM), for inactives: at the highest dose inhibition of complex formation; 340,000 compounds, 0.031% hits; AID 540263; calls by dose curve;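 also: potency is read from the fitted curve at half-maximal effect; 0% = DMSO wells and 100% = buffer wells lacking importin beta; nearly all actives have a fitted effect of over 15% in size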
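Inhibition scored from the CFP 486 nm/YFP 530 nm FRET ratio 45 min after adding 0.125 microM importin beta to 50 nM Rango biosensor preincubated 5 min with compound (room temperature, PBS with DTT, Tween-20, BSA). No-importin wells as positive control.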
VDR inh = inhibitors of human vitamin D receptor; P11473; Potency, µM, without a hit: max response, negative = inhibition, most hits filed as inhibitors; 400,000 compounds, 0.93% hits; VDR-SRC2-3 peptide fluorescence polarization, 2 h; AID 504847; also: potency is read from the fitted curve at half-maximal effect; % is scaled to controls: 0 for no effect and ±100 for the full control effect
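Fluorescence polarization assay measuring small-molecule disruption of VDR binding to the coregulator peptide SRC2-3. Compounds were pin-transferred (23 nl) into the reagent mix and incubated 2 h at room temperature before reading.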
GCN5L2 inh = blocks human GCN5L2 histone acetyltransferase. GCN5L2 HAT assay, ThioGlo1 CoA-SH fluorescence. 390,000 compounds, 0.21% hits. Potency, µM (top dose mostly 58.9 µM), for the others: top-dose activity change, negative = inhibition, actives largely listed as inhibitors; also: potency is read from the fitted curve at half-maximal effect; % is scaled to controls: 0 for no effect and ±100 for the full control effect
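Free CoA generated was detected with ThioGlo1 (50uM) fluorescence at Ex340nm/Em540nm, read immediately and after 20 min at room temperature. Enzyme, 20 nM in HEPES pH 7.5 buffer, saw compounds 15 min before adding 75uM H3(1-25) peptide and 70uM acetyl-CoA.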
Numbers without * were called inactive; ? = inconclusive; / = no result shown; [ ] = dose if it differs, or a comment. An excerpt weighted towards active compounds, which were near 3.6% of everything screened. Unless noted, calls follow the shape of the dose curve; as a rule, active = well fitted curve in the direction sought with a large enough effect; inconclusive = small, poorly fitted or top-dose-only effect, or another doubt; inactive = no such curve, though single readings can be large; an effect the other way counts as inactive or inconclusive.

SMILES	PI5P4K alpha inh	Rango release inh	PLK1 PBD inh	Rango complex inh	VDR inh	GCN5L2 inh
COc1cccc(OC)c1C(=O)Nc1cccc(-c2nc3cc(C)cc(C)c3o2)c1	/	/	/	/	-16.8%	2.4%
O=c1ccc2c(OCCCCOc3ccccc3)c3ccoc3cc2o1	/	/	/	/	1.5%	-5.3%
COc1cc(NC(=O)CN(C)Cc2cccc(F)c2)c(C)cc1[N+](=O)[O-]	-6.4	-8.4%	26.7µM*	0.2%	?	-3.3%
CSc1nnc2c3ccccc3c3ccccc3c2n1	-7.3	-3.3%	21.2µM*	0.0%	?	-3.8%
O=C1NC(=S)SC1=Cc1ccccc1Cl	-79.4*	-5.4%	21.2µM*	0.6%	?	/
COc1ccc(NC(=S)NC(NC(=O)c2cccc(Cl)c2)C(Cl)(Cl)Cl)c([N+](=O)[O-])c1 (stereo unspecified)	/	-7.0%	-5.3%	4.6%	12.5%	-15.1%
Cc1cc(=O)n(CC(=O)Nc2ccc([N+](=O)[O-])cc2)c(-n2nc(C)cc2C)n1	/	/	/	/	9.3%	-3.1%
Cc1ccc(NC(=O)C(=O)c2cc(C)n(-c3ccc(F)cc3)c2C)cc1C	/	/	/	/	-0.5%	-7.1%
N=C1C(c2ccccc2)=C(O)CN1CCCO	1.7	-12.4%	23.8µM*	-1.2%	-7.0%	-4.3%
CCC(CC)C(=O)Nc1nnc(-c2cccs2)s1	-6.9	1.9%	29.9µM*	-0.8%	-26.7%	-25.1%
C=C1NC(=O)c2cc(CN(C)c3ccc(C(=O)N[C@@H](CCC(=O)O)C(=O)O)s3)ccc2N1	/	/	/	/	2.4%	-17.1%
COc1ccc(C(=O)NNC(=O)C2=NN(c3ccccc3)C(=O)CC2)cc1	0.0	-0.2%	-18.2%	-1.0%	-9.7%	-23.4%
COc1cc(C(c2sc3nc(C)nn3c2O)N2CCC3(CC2)OCCO3)cc(OC)c1OC (stereo unspecified)	-50.2*	-12.7%	2.99µM*	3.0%	-25.5%	-7.8%
COCCN=c1scc(-c2ccco2)n1/N=C/c1ccc(O)c(O)c1O	-85.3*	?	6.7µM*	?	-6.4%	20µM*
O=C(CSc1nnnn1C1CCCCC1)Nc1cccc(NC(=O)c2ccco2)c1	-26.0	-1.3%	2.99µM*	-1.5%	-9.6%	-1.7%
Oc1ccc(/C=N/n2c(-c3ccco3)csc2=Nc2cccnc2)c(O)c1	-14.0	12.8%	-2.3%	-1.1%	0.6%	-3.9%
O=C1C(=O)c2ncccc2-c2cccnc21	/	/	/	/	1.26µM*	-6.7%
c1ncc(-c2ccoc2)c(NC2CC2)n1	/	/	/	/	50.1µM*	?
Cc1ncoc1C(=O)Nc1ncc([N+](=O)[O-])s1	?	1.4%	?	?	89.1µM*	-18.4%
O=C(c1ccc(-c2cccc(Cl)c2Cl)o1)N1CCOCC1	-9.2	15.9%	-13.5%	1.2%	-8.6%	-5.9%
O=C(Nc1ccc(Cl)cc1)OCCn1nnnc1C(c1ccccc1Cl)N1CCOCC1 (stereo unspecified)	-0.6	-5.2%	21.2µM*	-4.1%	?	-7.2%
Cc1ccc(SSc2cc(C)ccc2N)c(N)c1	-81.2*	?	0.336µM*	-0.9%	6.31µM*	?
CC(=O)Oc1ccccc1C(=O)C=Cc1cccc([N+](=O)[O-])c1	4.0	-18.2%	?	4.7%	22.4µM*	/
C=CCn1c(NC(=O)c2ccc(Br)o2)c(C(=O)OCC)sc1=S	/	15.3%	6.7µM*	1.9%	89.1µM*	?
COc1ccc(-n2nc(C(=O)NCC(=O)NC(C)C)c3ccccc3c2=O)cc1Cl	2.3	4.9%	-10.9%	?	1.0%	7.08µM*
SMILES	PI5P4K alpha inh	Rango release inh	PLK1 PBD inh	Rango complex inh	VDR inh	GCN5L2 inh
CC(=O)c1cccc(N(C(=O)Cn2nnc3ccccc32)C(C(=O)NCc2ccccc2)c2ccc(F)cc2)c1 (stereo unspecified)	/	/	/	/	1.0%	-4.7%
Clc1ccccc1-c1nn2c(COc3ccccc3)nnc2s1	/	17.8%	?	0.0%	-8.6%	-6.1%
COC(=O)c1cccc(N2C(=O)C(Cl)=C(N3CCOCC3)C2=O)c1	0.3	0.3%	-12.9%	4.4%	?	-3.4%
Cc1cccc(-c2nc3scc(CCNS(=O)(=O)c4ccc5c(c4)OCCO5)n3n2)c1	/	/	/	/	18.9%	-2.0%
Cc1ccc(-n2nc3cc(C)c(N)cc3n2)cc1	-4.2	18.4µM*	-15.7%	?	?	-4.0%
CCCOc1ccc(Oc2nc(NC)nc(N3CCOCC3)n2)nn1	/	/	/	/	10.9%	-1.5%
Cc1ccccc1OCC(O)Cn1c(SC(C)C)nc2c1c(=O)[nH]c(=O)n2C (stereo unspecified)	/	2.7%	29.9µM*	3.0%	?	-10.8%
O=C(N/N=C1/CC2C=CCC12)c1cccs1 (stereo unspecified)	2.3	-3.9%	-0.3%	0.7%	16.5%	-14.8%
CN(C)S(=O)(=O)c1ccc(C(=O)Nc2nnc(-c3cccs3)o2)cc1	-8.3	8.3%	?	4.7%	-10.1%	-6.5%
CCOc1ccc(C(=O)NC(=S)Nc2ccccc2N2CCCCC2)cc1[N+](=O)[O-]	18.3	7.5%	-3.0%	-2.1%	-13.0%	-5.9%
CCCCCCCCCCCCCC[n+]1ccc(C)cc1	/	/	/	/	?	-0.9%
